Assay results reported in PubChem BioAssay AID1845227 (National Center for Advancing Translational Sciences (NCATS), 2023).
Records with an inconclusive call do not appear. Entries that show only a call come without a potency. Activity calls are given as the source filed them. Calls come from the whole dose curve; as a rule, active = well fitted inhibition curve with a large enough effect; inconclusive = small, poorly fitted or top-dose-only effect; inactive = no such curve, though single readings can be large or run the other way.

Target: Luciferin 4-monooxygenase (Photinus pyralis) (UniProt P08659)
Test: Confirmatory firefly luciferase (FLuc) qHTS assay for identification of artifact compounds
Conditions: purified FLuc enzyme, luminescence, 5 min; series mostly up to 38.9 µM
Outline: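 Compounds mixed 15 min with 10 uM luciferin/10 uM ATP, then 10 nM firefly luciferase added for 5 min at pH 7.6. Luminescence percent inhibition, scaled to no-enzyme and DMSO controls, fitted to Hill equation.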
Potency is the fitted concentration of half-maximal effect.

SMILES	Potency
CCCOc1ccc(C(=O)Nc2ccc3oc(-c4ccncc4)nc3c2)cc1	inactive
CCOC(=O)c1ccc(N2C(=O)c3n[nH]c(-c4ccco4)c3C2c2ccc(C)cc2)cc1 (stereo not given)	inactive
O=C(O)C1CC2CCCCC2N1C(=O)c1ccc(Cl)cc1 (stereo not given)	inactive
COc1ccc(-n2c(=O)c3ccc(C(=O)NCc4ccc(C)cc4)cc3n(Cc3ccc(Cl)cc3)c2=O)cc1	inactive
Cc1cccc(-c2noc(-c3cc(C(C)C)[nH]n3)n2)c1	6.12 µM (active)
